# Out of some 310,000 compounds screened, about 11,000 (3.5%) were called active. Entries that show only a call come without a potency. Inconclusive results (about 8%) are left out. The call rests on the fitted dose curve; in most records, active means well fitted inhibition curve with a large enough effect; inconclusive means small, poorly fitted or top-dose-only effect, or effect the other way; inactive means flat fitted curve, though single readings scatter. This excerpt belongs to a sample that is enriched for actives.
# Test: VP16 counterscreen qHTS for inhibitors of ROR gamma transcriptional activity;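 further: Gal4-VP16 expression switched on by copper sulfate through the metallothionein promoter; nearly all actives have a fitted effect of over 50% in size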
# Conditions: Drosophila S2 Gal4-VP16 UAS-luciferase, luminescence, 20 h; series mostly up to 53.6 µM
# Potency means the concentration at half of the fitted maximal effect.
Compound,Potency,"activity, negative = inhibition"
C=C(C)COc1ccc(-c2ncncc2-c2ccc(OC)cc2)c(O)c1,inactive,–
CC(=O)NCC(=O)NC1CCCc2c1cnn2-c1ccccc1F (centres undefined),inactive,–
CCCCC(C(=O)NC(C)(C)C)N(Cc1ccccc1)C(=O)c1snc(C(N)=O)c1N (centres undefined),inactive,–
CN(NS(=O)(=O)c1cccs1)c1ncc(C(F)(F)F)cc1Cl,5.01 µM (active),–
COc1ccc(C(=O)Nc2ccc(NC(=O)C(C)C)nc2)cc1,inactive,–
CC1=NN(C(=O)c2ccccc2Br)C(O)(c2cccnc2)C1 (centres undefined),12.6 µM (active),–
C(=N\Nc1ccc2ccccc2n1)/c1ccc2c(c1)OCO2,14.1 µM (active),–
Cc1n[nH]c(=O)nc1N/N=C/c1cccs1,11.2 µM (active),–
Cc1cc(C(=O)N/N=C/c2ccccn2)c2ccccc2n1,inactive,–
CCOC(=O)c1cccc(NC(=O)C2CCN(c3ncnc4c3nc3n4CCCCC3)CC2)c1,inactive,–
COc1ccc(CNC(=O)CN(C(=O)c2csnn2)c2cnc3ccccc3c2)cc1,inactive,–
CN(c1ccccc1)S(=O)(=O)c1ccc(NC(=O)COc2ccccc2)cc1,inactive,–
CN(CCNC(=O)c1cc2c(-c3ccccc3F)nn(C)c2s1)C1CCCCC1,inactive,–
CSCCC(NC(=O)c1ccc(=O)n(C)n1)c1nc2ccccc2[nH]1 (centres undefined),inactive,–
CCC(NC(=O)c1cc(COc2ccc(F)c(F)c2)on1)c1ccncc1 (centres undefined),inactive,–
CCCCc1nc2cc(C(=O)N3CCCCC3CCO)ccc2o1 (centres undefined),inactive,–
COCCN1CCN(C(=O)c2cc(COc3ccc(F)cc3Cl)on2)CC1,inactive,–
Cc1nnc(SCC(=O)N/N=C/c2cn(-c3ccccc3)nc2-c2ccc(F)cc2)n1-c1ccccc1,inactive,–
Cc1ccc(OCc2nc3ccccc3n2C)cc1,inactive,–
CC1(C)NC(=O)N(CC(=O)Nc2cc(C(F)(F)F)cc(C(F)(F)F)c2)C1=O,inactive,–
O=C(c1cc(C(F)(F)F)cc(C(F)(F)F)c1)N1CCC2(CC1)CN(c1ccncc1)C2,inactive,–
CCC(C)[C@H](NC(=O)N1CCn2c1nc1ccccc12)C(=O)NCc1ccc(OC)cc1 (some centres undefined),inactive,–

Compound,Potency,"activity, negative = inhibition"
Cc1cc(C)c2c(NC(=O)C3CC3)nn(C)c2n1,inactive,–
COc1ccc2oc(C(=O)NCC(Cc3ccccc3)N(C)C)c(C)c2c1 (centres undefined),inactive,–
O=C1c2cccc3cc(Br)cc(c23)C(=O)N1Nc1ccccc1,inactive,–
C=CCN1C(=O)C(Cc2cccc(Cl)c2)S/C1=N/N=C/c1ccco1 (centres undefined),inactive,–
CCn1ccnc1CN(C)C(=O)c1cc(COc2ccc(Cl)cc2OC)on1,inactive,–
COc1ccc(CCn2c(=N)c(C(=O)NCc3ccco3)cc3c(=O)n4cccc(C)c4nc32)cc1,inactive,–
COc1ccc(C(C[N+](=O)[O-])n2nc(C)cc2C)cc1 (centres undefined),10 µM (active),–
COc1ccc(CCn2ccc(O)c(Cc3ccc(Cl)cc3Cl)c2=O)cc1OC,–,7.07% [at 10 µM] (inactive)
COc1ccc(/C=C/C2=CC(C)(C)NC(=S)N2)c(OC)c1,3.55 µM (active),–
Cc1cc(C)c(NC(=O)CN2CCCCCC2)c(C)c1,inactive,–
CN(c1ccccc1)S(=O)(=O)c1ccc2[nH]c(=O)[nH]c2c1,inactive,–
COc1cc2c(cc1OC)CN(CC(=O)Nc1ccc(F)cc1)CC2,inactive,–
CCc1c(C)c2ccc(OC3CCCCC3=O)cc2oc1=O (centres undefined),inactive,–
CCN1CCN(CCNC(=O)c2ccc3c(c2)NC(=O)/C(=C\c2ccc(OC)c(OC)c2)S3)CC1,inactive,–
Cc1nn(C)cc1C(=O)Nc1ccccc1Br,inactive,–
O=C(Nc1cccnc1)c1cc(Cl)ccc1Cl,inactive,–
CCOc1ccc2c(c1)c(=O)c(S(=O)(=O)c1ccc(C)cc1)cn2CC,inactive,–
O=C(NCc1ccncc1)NC12CC3CC(CC(C3)C1)C2,inactive,–
O=C(CCNC(=O)c1ccc([N+](=O)[O-])cc1)Nc1ccccc1N1CCOCC1,inactive,–
COC(C(=O)Nc1ccc(C(C)=O)cc1)c1ccccc1 (centres undefined),inactive,–
CCOC(=O)c1c(-c2ccc(-c3ccccc3)cc2)csc1NC(=O)CCC(=O)O,inactive,–
CC(=O)Nc1cccc(/C(C)=N/NC(=O)c2ccccc2Cl)c1,inactive,–

Compound,Potency,"activity, negative = inhibition"
CCOc1ccc(-c2n[nH]c(C)c2-c2ccccn2)c(O)c1,inactive,–
C=CCCN(C(Cc1ccccc1)C(=O)OC)S(=O)(=O)c1cc(Br)ccc1Br (centres undefined),inactive,–
Cc1ccc(S(=O)(=O)Nc2nc(C)cc(N/N=C/c3ccc(O)cc3)n2)cc1,inactive,–
O=C1C2C(c3ccccc3)CC=CC2C(c2ccoc2)N1Cc1ccccc1 (centres undefined),inactive,–
CC(C)(C)c1nnc(N/N=C/c2ccc(O)cc2)n(N)c1=O,2.24 µM (active),–
O=C(N/N=C/c1cccc(Br)c1)c1ccc(N2CCCC2=O)cc1,inactive,–
Cc1ccc(N2CCN(C(=O)c3cccs3)CC2)c(C)c1,inactive,–
CCn1c2ccccc2c2cc(NC(=O)CNC)ccc21,inactive,–
CN(C)CCNC(=O)c1[nH]nc2c1CCc1ccccc1-2,inactive,–
COCCN1C(=O)C(=O)/C(=C(/O)c2ccc(S(=O)(=O)N3CCOCC3)cc2)C1c1ccc(OC)c(OC)c1 (centres undefined),inactive,–
CC(=O)c1c(-c2ccccc2)c2ccccc2[nH]c1=O,inactive,–
COCCCNS(=O)(=O)c1cccc(S(=O)(=O)c2cccc(S(=O)(=O)NCCCOC)c2)c1,inactive,–
c1c2c(cc3sc(N4CCCCC4)nc13)OCCO2,1.26 µM (active),–
Cn1c(Cn2nnc3ccccc32)nnc1SCC(=O)c1ccccc1F,7.08 µM (active),–
C[C@H]1[C@H]2c3nc4ccccc4n3C[C@H]1ON2C1CCCCC1,inactive,–
O=C(NC(Nc1nc2ccc([N+](=O)[O-])cc2s1)(C(F)(F)F)C(F)(F)F)c1ccccc1,2.82 µM (active),–
CC(C)N(Cc1ccccc1)C(=S)Nc1ccc(OC(F)F)cc1,inactive,–
CCCn1cc(S(=O)(=O)c2ccc(C)cc2)c(=O)c2cc(OCC)ccc21,inactive,–
CCN(CC)S(=O)(=O)c1ccc(C(=O)N2CCN(C3=NS(=O)(=O)c4ccccc43)CC2)cc1,inactive,–
CCc1ccc(N(CC(=O)NCc2cccnc2)S(=O)(=O)c2ccccc2)cc1,14.1 µM (active),–
NS(=O)(=O)c1cccc(NC(=O)CSc2nc3ccccc3n2-c2ccccc2)c1,inactive,–
CCCOc1cccc(C(=O)Nc2ccccc2C(=O)N2CCN(C)CC2)c1,inactive,–

Compound,Potency,"activity, negative = inhibition"
Cn1cccc1C(=O)N1CCc2ccccc2C1,inactive,–
CCN1C(=NCCc2cccnc2)N[C@@H](c2ccccc2)C(C(=O)OC)=C1C,inactive,–
O=C(Nc1ccccc1)Nc1nc2ccccc2s1,inactive,–
O=C(CSc1ncn[nH]1)Nc1nsc(-c2ccccc2)n1,inactive,–
COC(=O)c1ccc(N2CCOCC2)c(NC(=O)c2ccc(Br)o2)c1,inactive,–
C=C(C)COc1ccc(-c2nc(N)ncc2-c2ccccc2OC)c(O)c1,inactive,–
COc1ccc(NS(=O)(=O)c2cc(C(=O)Nc3ccccc3C(=O)O)ccc2C)cc1,inactive,–
O=C(CSc1nc2nccnc2c(=O)n1Cc1cccs1)Nc1ccccc1F,inactive,–
CCCc1ccc(OCCNC(=O)c2ccco2)cc1,inactive,–
Fc1ccccc1/C=C1\CCCC2=C1Nc1ncnn1C2c1ccccc1F (centres undefined),3.98 µM (active),–
CCCn1c(=S)[nH]c2ccc(C(F)(F)F)cc21,inactive,–
COc1ccccc1Cn1c(CO)nc2ccccc21,inactive,–
CCN(CC)CCN(C(=O)c1ccc(S(=O)(=O)N2CCOCC2)cc1)c1nc2cc3c(cc2s1)OCCO3,inactive,–
Cc1c(C)c(C)c(S(=O)(=O)NCCc2ccccn2)c(C)c1C,inactive,–
N#Cc1ccc(C(=O)Nc2nc(-c3cccs3)c(C(=O)C(F)(F)F)s2)cc1,3.16 µM (active),–
Cc1cc(C(=O)Cn2cnc3cc([N+](=O)[O-])ccc3c2=O)c(C)n1CC1CCCO1 (centres undefined),inactive,–
FC(F)(F)c1nc2ccccc2nc1N/N=C/c1ccc(Cl)cc1,10 µM (active),–
CC(C)CCn1c(=O)c2c(nc3n2CCCN3Cc2ccccc2)n(C)c1=O,inactive,–
CCOc1ccc(S(=O)(=O)Nc2ccc(S(=O)(=O)Nc3cc(OC)ccc3OC)cc2)cc1,inactive,–
COCCN(C(=O)CCC(=O)Nc1nccs1)C(C(=O)NC(C)(C)C)c1ccc(Cl)cc1 (centres undefined),inactive,–
CCc1ccc(-c2cc(C)no2)cc1S(=O)(=O)NCCc1ccc(S(N)(=O)=O)cc1,inactive,–
COc1ccccc1-c1n[nH]c2c1[C@H](C)CC[C@H]2C(C)C,12.6 µM (active),–

Compound,Potency,"activity, negative = inhibition"
Cc1onc(C(=O)NN)c1C(=O)N1CCN(C(c2ccccc2)c2ccccc2)CC1,inactive,–
O=C(CN(C(=O)CCC(=O)Nc1nccs1)c1ccc(F)cc1)NCc1ccc2c(c1)OCO2,inactive,–
O=C1Nc2cc(C(=O)N3CCN(c4ccc(F)cc4)CC3)ccc2NC1CSCc1cccc(F)c1 (centres undefined),inactive,–
CCCc1cc(C(=O)Nc2ccc(Cl)cn2)cs1,inactive,–
O=C1CSC(=S)N1/N=C/c1ccc(O)c([N+](=O)[O-])c1,inactive,–
COc1ccccc1NC(=O)/C=C/C(N)=O,4.47 µM (active),–
CCCCN1C(=O)/C(=C2/Sc3ccc(Cl)cc3N2CC)SC1=S,inactive,–
Cc1oc(-c2ccccc2F)nc1CS(=O)CC(=O)NCCN1CCCCC1C (centres undefined),inactive,–
CCn1nc(NC(=O)c2ccco2)c2cc3ccc(C)cc3nc21,inactive,–
O=C(O)c1ccc2c(=O)n3c(nc2c1)/C(=C/c1ccc(OC(F)F)cc1OC(F)F)CC3,inactive,–
CCCc1cc(=O)oc2cc(OCC(=O)Nc3ccc(CN4CCOCC4)cc3)c(Cl)cc12,inactive,–
Fc1ccc(-c2ccc(NCCN3CCOCC3)nn2)cc1,inactive,–
Cc1cc(C)cc(NC(=S)NCCc2c[nH]c3ccccc23)c1,12.6 µM (active),–
CC(C)c1nc(CNC(=O)CC2C(=O)NCCN2Cc2cccc(F)c2F)cs1 (centres undefined),inactive,–
COc1ccc(-c2[nH]ncc2/C=N/NC(=O)c2cc(Br)ccc2O)c(OC)c1,0.891 µM (active),–
CC1CCN(CCCn2c(SCC(=O)NC3CCCC3)nc3ccccc3c2=O)CC1,inactive,–
COc1ccc(NC(=O)N2CCC(Cc3ccccc3)CC2)cc1,inactive,–
Cc1ccc(Nc2nc(-c3ccc(O)cc3O)cs2)nc1,11.2 µM (active),–
O=C(Nc1ccc(S(=O)(=O)Nc2ncccn2)cc1)C12CC3CC(CC(C3)C1)C2,inactive,–
Cc1ccc(-c2cc(C(=O)N/N=C/C=C/c3ccco3)c3ccccc3n2)cc1C,4.47 µM (active),–
CCCC(=O)Nc1cccc(NC(=S)NC(=O)C(C)Oc2ccc(Cl)cc2Cl)c1 (centres undefined),2.82 µM (active),–
